From PubChem BioAssay (NCI)
“And” between values parts separate entries of the source, which are not always exact repeats. Equal entries are not always repeated. The panel holds about 83,000 compounds, 20% with a hit somewhere; the sample as a whole holds those more often.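 Single-dose data. Exposure time 48 hours. Values below 10 considered active.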 The source made the active and inactive calls.

Experiments:
Assay in all cases: NCI-60 one-dose screen, 48 h (100 = growth as untreated, 0 = no growth, -100 = all killed)
SR leukemia = conditions: 10 µM
RPMI-8226 leukemia = conditions: 10 µM
OVCAR-8 ovarian = conditions: 10 µM
OVCAR-5 ovarian = conditions: 10 µM
OVCAR-4 ovarian = conditions: 10 µM
SK-OV-3 ovarian = conditions: 10 µM
OVCAR-3 ovarian = conditions: 10 µM
HS 578T breast = conditions: 10 µM
NCI/ADR-RES ovarian = conditions: 10 µM
T-47D breast = conditions: 10 µM
BT-549 breast = conditions: 10 µM
MDA-MB-435 melanoma = conditions: 10 µM
SW-620 colon = conditions: 10 µM
MCF7 breast = system: MCF7 breast
HCT-116 colon = conditions: 10 µM
HCC-2998 colon = conditions: 10 µM
KM12 colon = conditions: 10 µM
IGROV1 ovarian = conditions: 10 µM

Measured: growth

CC(=O)Cc1ccc(-c2ccccc2)cc1
inactive: SR leukemia 102% | RPMI-8226 leukemia 97.5% | OVCAR-8 ovarian 104% | OVCAR-5 ovarian 112% | OVCAR-4 ovarian 109% | SK-OV-3 ovarian 108% | OVCAR-3 ovarian 113% | HS 578T breast 99.4% | NCI/ADR-RES ovarian 103% | T-47D breast 97.6% | BT-549 breast 109% | MDA-MB-435 melanoma 114% | SW-620 colon 108% | MCF7 breast; 10 µM unless noted 93.3% | HCT-116 colon 103% | HCC-2998 colon 101% | KM12 colon 101%

CCOC(=O)c1[nH]c(C)c(C(=O)O)c1C
inactive: SR leukemia 97.6% | RPMI-8226 leukemia 96.6% | OVCAR-8 ovarian 105% | OVCAR-5 ovarian 113% | SK-OV-3 ovarian 118% | IGROV1 ovarian 108% | OVCAR-3 ovarian 115% | HS 578T breast 131% | NCI/ADR-RES ovarian 107% | T-47D breast 109% | MDA-MB-435 melanoma 110% | SW-620 colon 107% | MCF7 breast; 10 µM unless noted 78.9% | HCT-116 colon 116% | HCC-2998 colon 107% | KM12 colon 110%

CCC(C)(O)c1ccc(C)cc1 (configuration not stated)
inactive: SR leukemia 105% | RPMI-8226 leukemia 96.7% | OVCAR-8 ovarian 104% | OVCAR-5 ovarian 101% | OVCAR-4 ovarian 106% | SK-OV-3 ovarian 97.8% | OVCAR-3 ovarian 107% | HS 578T breast 112% | NCI/ADR-RES ovarian 110% | T-47D breast 104% | BT-549 breast 105% | MDA-MB-435 melanoma 106% | MCF7 breast; 10 µM unless noted 100% | HCT-116 colon 108% | HCC-2998 colon 105% | KM12 colon 100%

CC(=O)OCC1OC(OC2=C(CC=C(C)C)C(=O)c3ccccc3C2=O)C(OC(C)=O)C(OC(C)=O)C1OC(C)=O (configuration not stated)
inactive: OVCAR-8 ovarian 53.6% | OVCAR-5 ovarian 89.7% | SK-OV-3 ovarian 84.4% | IGROV1 ovarian 68% | HS 578T breast 18% | NCI/ADR-RES ovarian 32.4% | SW-620 colon 11.1% | HCC-2998 colon 77.9%
active: SR leukemia -42.9% | RPMI-8226 leukemia -13.1% | OVCAR-3 ovarian -33.1% | T-47D breast -61.3% | BT-549 breast -6.85% | MDA-MB-435 melanoma -17.1% | MCF7 breast; 10 µM unless noted -60.2% | HCT-116 colon 1.75% | KM12 colon 5.15%

COc1cc(C(=O)N/N=C/c2cccc([N+](=O)[O-])c2)cc(OC)c1OC
active: MDA-MB-435 melanoma 1.31%
inactive: SR leukemia 28.5% | RPMI-8226 leukemia 77.1% | OVCAR-8 ovarian 83.1% | OVCAR-5 ovarian 83.7% | SK-OV-3 ovarian 67.2% | IGROV1 ovarian 60.6% | OVCAR-3 ovarian 12.2% | HS 578T breast 49.3% | NCI/ADR-RES ovarian 38.1% | T-47D breast 51.9% | SW-620 colon 23.8% | MCF7 breast; 10 µM unless noted 23.9% | HCT-116 colon 23.9% | HCC-2998 colon 52.7% | KM12 colon 19%

Nc1ncnc2c1nc(N)n2C1OC(CO)C(O)C1O (configuration not stated)
active: SR leukemia -3.14% | RPMI-8226 leukemia 5.98% | OVCAR-8 ovarian 2.25% | OVCAR-5 ovarian -12.9% | OVCAR-4 ovarian -2.8% | OVCAR-3 ovarian -12.9% | HS 578T breast -13.9% | NCI/ADR-RES ovarian -45.2% | T-47D breast -46.3% | BT-549 breast -83.6% | MDA-MB-435 melanoma -80.3% | SW-620 colon -11.8% | MCF7 breast; 10 µM unless noted -20.5% | HCT-116 colon 1.19% | HCC-2998 colon -82% | KM12 colon -77.3%

O=C(N/N=C\c1cc(Br)cc(Br)c1O)N/N=C/c1cc(Br)cc(Br)c1O
inactive: RPMI-8226 leukemia 19.3% | OVCAR-8 ovarian 55.5% | OVCAR-5 ovarian 64.6% | OVCAR-4 ovarian 43.4% | SK-OV-3 ovarian 79.7% | OVCAR-3 ovarian 12.1% | HS 578T breast 60.6% | NCI/ADR-RES ovarian 35.6% | T-47D breast 62.3% | MDA-MB-435 melanoma 66.9% | SW-620 colon 56.3% | MCF7 breast; 10 µM unless noted 52.1% | HCT-116 colon 31.2% | KM12 colon 66.7%
active: SR leukemia -18.4%

O=S(=O)(O)C(Nc1ccccc1)c1ccccc1 (configuration not stated)
inactive: SR leukemia 98.9% | RPMI-8226 leukemia 100% | OVCAR-8 ovarian 104% | OVCAR-5 ovarian 92.4% | OVCAR-4 ovarian 102% | SK-OV-3 ovarian 97% | OVCAR-3 ovarian 107% | HS 578T breast 93.2% | NCI/ADR-RES ovarian 96.9% | T-47D breast 93.7% | MDA-MB-435 melanoma 104% | SW-620 colon 102% | MCF7 breast; 10 µM unless noted 98.5% | HCT-116 colon 103% | KM12 colon 100%
active: HCC-2998 colon -12.8%

COc1ccc(NC(=O)CCl)cc1
inactive: SR leukemia 56.3% | RPMI-8226 leukemia 55.8% | OVCAR-8 ovarian 80.8% | OVCAR-5 ovarian 68.2% | SK-OV-3 ovarian 87.7% | IGROV1 ovarian 59% | NCI/ADR-RES ovarian 77% | T-47D breast 62.7% | BT-549 breast 66.3% | MDA-MB-435 melanoma 87% | SW-620 colon 98.3% | MCF7 breast; 10 µM unless noted 64.4% | HCT-116 colon 53.5% | HCC-2998 colon 99.6% | KM12 colon 85.5%

CC(=O)OCC1=CC2OC(=O)C3=COC(OC4OC(CO)C(O)C(O)C4O)C1C32 (configuration not stated)
inactive: SR leukemia 120% | RPMI-8226 leukemia 114% | OVCAR-5 ovarian 111% | OVCAR-4 ovarian 129% | SK-OV-3 ovarian 108% | IGROV1 ovarian 71.3% | OVCAR-3 ovarian 112% | NCI/ADR-RES ovarian 32.9% | T-47D breast 105% | BT-549 breast 110% | MDA-MB-435 melanoma 109% | SW-620 colon 111% | MCF7 breast; 10 µM 96.7% | MCF7 breast; 100 µM 78% and 90.4% | HCT-116 colon 123% | HCC-2998 colon 300% | KM12 colon 107%

Cc1c(O)cccc1O
inactive: SR leukemia 84% | OVCAR-8 ovarian 106% | OVCAR-5 ovarian 106% | OVCAR-4 ovarian 108% | SK-OV-3 ovarian 97.1% | IGROV1 ovarian 159% | OVCAR-3 ovarian 109% | HS 578T breast 102% | NCI/ADR-RES ovarian 94.2% | T-47D breast 98.2% | BT-549 breast 77.1% | MDA-MB-435 melanoma 94.9% | SW-620 colon 99.5% | MCF7 breast; 10 µM unless noted 104% | HCT-116 colon 103% | HCC-2998 colon 102% | KM12 colon 118%

O=S(=O)(Cc1ccccc1)c1ccccc1
inactive: SR leukemia 99.9% | OVCAR-8 ovarian 102% | OVCAR-5 ovarian 106% | OVCAR-4 ovarian 98.1% | SK-OV-3 ovarian 113% | IGROV1 ovarian 114% | OVCAR-3 ovarian 107% | HS 578T breast 133% | NCI/ADR-RES ovarian 117% | T-47D breast 110% | BT-549 breast 105% | MDA-MB-435 melanoma 107% | SW-620 colon 115% | MCF7 breast; 10 µM unless noted 99.5% | HCT-116 colon 103% | HCC-2998 colon 105% | KM12 colon 110%

CC(=O)c1ccc(C(C)(C)C)cc1
inactive: SR leukemia 90.6% | RPMI-8226 leukemia 95.5% | OVCAR-8 ovarian 98.3% | OVCAR-4 ovarian 93.5% | SK-OV-3 ovarian 101% | IGROV1 ovarian 96.7% | OVCAR-3 ovarian 103% | T-47D breast 98.2% | BT-549 breast 102% | MDA-MB-435 melanoma 106% | SW-620 colon 110% | MCF7 breast; 10 µM unless noted 94.5% | HCT-116 colon 97.5% | HCC-2998 colon 96.2% | KM12 colon 102%

COc1ccc(C)cc1OC
inactive: SR leukemia 99% | OVCAR-8 ovarian 102% | OVCAR-5 ovarian 114% | OVCAR-4 ovarian 104% | SK-OV-3 ovarian 108% | IGROV1 ovarian 99.8% | OVCAR-3 ovarian 102% | HS 578T breast 114% | NCI/ADR-RES ovarian 101% | T-47D breast 107% | BT-549 breast 114% | MDA-MB-435 melanoma 108% | SW-620 colon 107% | MCF7 breast; 10 µM unless noted 102% | HCT-116 colon 105% | HCC-2998 colon 100% | KM12 colon 105%

Oc1ccc2c(c1)OCC1(O)Cc3cc(O)c(O)cc3C21 (configuration not stated)
inactive: SR leukemia 78.4% | RPMI-8226 leukemia 62.5% | OVCAR-5 ovarian 96.3% | OVCAR-4 ovarian 38.2% | SK-OV-3 ovarian 193% | IGROV1 ovarian 75.3% | OVCAR-3 ovarian 93.7% | HS 578T breast 102% | NCI/ADR-RES ovarian 91.7% | T-47D breast 168% | BT-549 breast 88.9% | MDA-MB-435 melanoma 92.3% | SW-620 colon 95% | MCF7 breast; 10 µM unless noted 103% | HCT-116 colon 84.1% | HCC-2998 colon 64.8% | KM12 colon 96.5%

Cc1cc(C)c(N)c(S(=O)(=O)O)c1
inactive: SR leukemia 81.4% | RPMI-8226 leukemia 92.4% | OVCAR-8 ovarian 104% | OVCAR-4 ovarian 98.9% | SK-OV-3 ovarian 94.6% | IGROV1 ovarian 108% | OVCAR-3 ovarian 113% | T-47D breast 93.2% | MDA-MB-435 melanoma 98.9% | SW-620 colon 111% | MCF7 breast; 10 µM unless noted 92.1% | HCT-116 colon 93.6% | HCC-2998 colon 91.2% | KM12 colon 115%

COc1cc2cc(c1Cl)N(C)C(=O)C[C@H](OC(=O)[C@H](C)N(C)C(C)=O)[C@]1(C)O[C@H]1[C@H](C)[C@@H]1C[C@@](O)(NC(=O)O1)[C@H](OC)C=C/C=C(\C)C2
active: RPMI-8226 leukemia -4.44% | OVCAR-3 ovarian -42.8% | HS 578T breast 9.98% | NCI/ADR-RES ovarian 3.31% | BT-549 breast -21% | MDA-MB-435 melanoma -53.3% | HCT-116 colon -18.6% | HCC-2998 colon -32% | KM12 colon -42.3%
inactive: SR leukemia 10.2% | OVCAR-5 ovarian 32.4% | SK-OV-3 ovarian 36.1% | T-47D breast 74.6% | SW-620 colon 26.5% | MCF7 breast; 10 µM unless noted 14.2%

CCNCCCCNCCCCNCCCCNCCCCNCC
inactive: SR leukemia 68.5% | RPMI-8226 leukemia 82.4% | OVCAR-5 ovarian 108% | SK-OV-3 ovarian 118% | OVCAR-3 ovarian 93.4% | HS 578T breast 76.2% | NCI/ADR-RES ovarian 122% | T-47D breast 72.2% | BT-549 breast 123% | MDA-MB-435 melanoma 50.2% | MCF7 breast; 10 µM unless noted 101% | HCT-116 colon 92.6% | HCC-2998 colon 101% | KM12 colon 62.1%
